Compound activity (PubChem BioAssay)
An excerpt weighted towards active compounds, which were near 2.3% of everything screened.
HIF-2a inh – blocks HIF-2a reporter activity. 786-0 RCC cells HIF-2a reporter, luciferase luminescence, overnight. inhibition, % at 18.8 µM. 0.72% of 360,000 active. AID 624352;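 active = inhibition of the luminescence signal of 40% or more relative to plate controls, in a single-dose primary screen at 18.75 µM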
KKLEB cytotox – CF airway cell cytotoxicity counter-screen. KKLEB CF airway cells viability, ATPlite luminescence, overnight; hits give low values; cells stimulated with P. aeruginosa culture filtrate. activity change (cytotoxicity), % at 5 µM. 0.36% of 360,000 active. AID 602141;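 active = corrected activity change at or below -50% at 5 µM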
LGR2 inh – Drosophila LGR2 receptor signaling inhibition; AID 720647; 0.35% of 380,000 active; inhibition, % at 9.99 µM; HEK293 LGR2, CRE-luciferase, bursicon-stimulated, 4 h;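 active = drop in luminescence signal, shown as inhibition above about 50% in the replicate tests, limit read from the data, passing the limit was not always enough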;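 also: agonist challenge used bursicon conditioned medium at about half maximal strength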
CF NFkB block – cystic fibrosis NF-kB activation inhibition; inhibition, % at 5 µM; KKLEB NF-kB-GFP reporter, PAF-induced, GFP fluorescence overnight; 0.86% of 360,000 active;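 active = at least 50% inhibition at 5 µM, scaled per plate between neutral and stimulator controls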;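 also: PAF is a Pseudomonas aeruginosa culture filtrate used as stimulus; plate controls were PAF-stimulated DMSO wells for no effect and unstimulated DMSO wells for full effect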
hiPSC survival – hiPSC single-cell survival enhancement. 0.044% of 360,000 active. ATPlite luminescence; 100% = ROCK inhibitor wells, 0% = DMSO. AID 602274. survival enhancement, % at 20 µM; in the data active = survival enhancement above about 18%;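 also: cells exposed to compounds for 16 hours before the ATP read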
TWEAK Fn14 block – inhibitors of TWEAK-Fn14 interaction signaling; 2% of 360,000 active; TWEAK-stimulated Fn14 reporter cells, luciferase luminescence, 8 h; inhibition, % at 10 µM; AID 1159606; in the data active = inhibition above about 50%
The depositor's hits bear a star; ? = inconclusive; . = no result given.

SMILES	HIF-2a inh	KKLEB cytotox	LGR2 inh	CF NFkB block	hiPSC survival	TWEAK Fn14 block
Cc1ccc(C(=O)CSc2nnc3ccccn23)c(C)c1	-88	15	30	5	0	64*
COc1cc(SC)ccc1C(=O)Nc1ccon1	-152	8	.	-4	0	-7
O=c1c(=NNc2ccccc2Cl)c(=O)c2ccccc12	-144	-44	16	-9	-5	98*
CCCc1cc(=O)[nH]c(Nc2ccc3c(c2)OCCO3)n1	-14	8	-13	1	0	58*
CCCCCCCCCCOC(=O)Cn1c(COc2ccccc2OC)[n+](C)c2ccccc21	42*	-54*	54*	51*	-1	67*
CC1=NN(c2nc(-c3ccc(C)cc3)cs2)C(=O)C1N=Nc1cccc(O)c1 (stereo not drawn)	-21	9	0	41	1	50*
CCCc1cc(C(=O)O)c2ccccc2n1	-6	8	.	-12	-2	8
Cc1cc(C)c(S(=O)(=O)Nc2ccc3c4c(cccc24)CC3)c(C)c1	18	-34	-21	57*	-4	28
CNC[C@@H]1OCCCC[C@@H](C)Oc2ccc(NC(=O)c3ccccc3)cc2C(=O)N([C@H](C)CO)C[C@H]1C	.	.	17	.	.	.
COc1ccc(CCNC(=O)c2ccc(CSc3ccc(Cl)cc3)o2)cc1OC	0	.	2	.	-2	68*
O=C(Nc1ccc([N+](=O)[O-])cc1)C(=O)Nc1cccc(C(=O)O)c1	80*	12	98*	-26	-1	-15
O=C1C=C(Nc2ccc(Cl)cc2)CC(c2ccco2)C1 (stereo not drawn)	7	12	.	-2	2	56*
O=C(NCCn1cc(SCc2ccc(F)cc2)c2ccccc21)c1ccccc1F	-23	-2	.	9	-4	51*
Clc1ccc(-c2cccs2)nn1	1	-9	.	-17	-2	8
CCC(C)C(=O)N1CCc2cc(-c3csc(N)n3)ccc21 (stereo not drawn)	-213	0	.	-1	-3	-4
COC(=O)c1ccc(N/C=C\C(=O)c2ccc3c(c2)OCO3)cc1	-66	-7	-72	-22	-2	1
O=C(C[C@@H]1C=C[C@@H](NC(=O)C2CCC2)[C@H](CO)O1)NCc1ccncc1	.	.	-13	.	.	.
CC(=O)n1cc(CO)c2ccccc21	19	4	-3	-6	-2	1
Cc1cc(C)c(S(=O)(=O)/N=C2/C=C(Sc3ncn[nH]3)C(=O)c3ccccc32)cc1C	68*	-59*	6	77*	-3	94*
O=C(O)CCc1nc(-c2ccccc2)no1	13	-9	.	4	0	-4
C#CCOCCOCCOCCNc1nc(N2CCN(C(=O)CCCCCCCCCCNC(=O)[C@H](CCCCN)n3cc(C[C@@H](C)CC)nn3)CC2)nc(N2CCN(C(=O)CCCCCCCCCCNC(=O)[C@H](CCCCN)n3cc(C[C@@H](C)CC)nn3)CC2)n1	24	-28	.	9	-3	51*
CCC(=O)Nc1cc2nn(-c3ccc(OC)cc3)nc2cc1C	-151	-4	?	-3	-2	70*
O=C(Nc1nc(-c2ccccc2)cs1)c1ccccc1NS(=O)(=O)c1ccc(F)cc1	-9	-37	?	48	-1	88*
COc1ccccc1NC(=O)c1cc2c(CO)cnc(C)c2oc1=Nc1cc(OC)c(OC)c(OC)c1	13	16	5	-5	1	-16
O=[N+]([O-])c1ccc(N/N=C\c2cccn2-c2ccccc2)nc1	-63	-5	-9	-2	-2	52*
SMILES	HIF-2a inh	KKLEB cytotox	LGR2 inh	CF NFkB block	hiPSC survival	TWEAK Fn14 block
c1ccn2cc(-c3ccc4c(c3)OCCO4)nc2c1	2	-19	91*	-2	-5	78*
CC(C)n1c2ccccc2c2cc([N+](=O)[O-])ccc21	10	-21	13	10	-1	-2
Cc1cccc(-c2nc(S(=O)(=O)c3ccc(F)cc3)c(NCCCN3CCOCC3)o2)c1	7	-4	-3	23	2	78*
CC(C)[n+]1ccn(C2=C([O-])c3ccccc3C(=O)/C2=N\S(=O)(=O)c2ccccc2)c1	-17	-2	.	-1	0	12
O=C(CCCN1C(=O)/C(=C/c2cccs2)SC1=S)NNC(=O)c1ccc(F)cc1	46*	11	-3	-4	1	28
COc1ccccc1OCCn1cc(/C=C(\C#N)C(=O)NCc2ccco2)c2ccccc21	18	-17	14	15	-2	-10
CCC(=O)N1CCc2cc(Br)cc(S(=O)(=O)NCCCN(C)Cc3ccccc3)c21	5	-2	-9	3	0	42
CC(C)c1ccc(/C=C/C(=O)Nc2nncs2)cc1	-65	-20	64*	5	-2	50
C[C@@H]1CN([C@H](C)CO)C(=O)c2cc(N(C)C)ccc2O[C@@H](C)CCCCO[C@@H]1CN(C)C(=O)c1ccccc1	.	.	13	.	.	.
NS(=O)(=O)c1cccc(NC(=O)CSc2nn(-c3ccccc3)c(=S)s2)c1	15	-4	10	24	0	34
O=C(Nc1ccc(Oc2cccc(C(F)(F)F)c2)nc1)c1ccccc1	9	-18	34	7	0	10
Cc1ccc(O)c(C(=O)/C=C/c2ccc3c(c2)OCCCO3)c1	-161	-26	-30	31	0	56*
CCN(CC)c1c([N+](=O)[O-])c(=O)n(C)c2ccccc12	14	-8	.	2	-1	-4
O=C(COc1ccc(CO)cc1Cl)Nc1ccc(F)cc1	-76	-7	.	-7	-4	63*
O=C(Nc1c(F)cccc1F)c1cnc(N2CCN(c3ccccn3)CC2)c2ccccc12	-8	-5	.	-27	-2	60*
C[C@@H]1CN([C@H](C)CO)C(=O)Cc2cc(NC(=O)Cc3ccccc3)ccc2O[C@@H]1CN(C)S(C)(=O)=O	.	.	-10	.	.	.
Cc1c(C(=O)NCc2ccc(C(C)C)cc2)sc(=O)n1Cc1ccc(S(=O)(=O)N(C)C)cc1	-4	-11	9	14	-1	64*
O=C(CSc1nnc(-c2ccncc2)n1Cc1ccco1)Nc1ccccc1Cl	10	-17	.	16	-1	12
Cc1ccc(C(=O)O/N=C(\N)c2nonc2N)cc1	-83	14	78*	-6	-1	55*
CCC(=O)N(C)C[C@H]1Oc2ncc(-c3ccccc3F)cc2C(=O)N([C@H](C)CO)C[C@H]1C	.	.	-14	.	.	.
CCCOc1ccc2cc(-c3ccccn3)c(=O)oc2c1	55*	-46	88*	-14	-4	93*
CN(C)c1ccc(-c2nc3ccccn3c2/N=C/c2ccc(Br)cc2)cc1	36	-9	?	-8	-2	65*
CNC[C@@H]1Oc2ccc(NC(=O)Cc3ccccc3)cc2C(=O)N([C@H](C)CO)C[C@H]1C	.	.	7	.	.	.
Cc1ccc(S(=O)(=O)N(C)C[C@H]2Oc3ccc(NS(=O)(=O)c4ccccc4)cc3C(=O)N([C@@H](C)CO)C[C@H]2C)cc1	.	.	-5	.	.	.
CC1=C(C#N)C(=O)NC(=O)/C1=C/c1ccc(-c2ccc(S(N)(=O)=O)cc2)o1	19	-10	20	2	0	2
COc1ccc(Cl)cc1NC(=O)c1nnn(CC(=O)Nc2cc(C)cc(C)c2)c1N	7	-10	13	15	0	4
